Test: LNCaP granularity increase inducers, single-point recheck – cell-based, side scatter shift, flow cytometry, confirmation (AID 1069);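 also: LNCaP human prostate cancer cells in low-serum medium with charcoal-stripped FBS; percent of cells with raised granularity gated so DMSO controls show 10%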
Details: LNCaP differentiation, 4 d, side scatter shift, at 10 µM, stronger effect = higher value

First: Cc1ccccc1CN1CCN(CC(=O)NCCCN2CCN(c3ccc(F)cc3)CC2)C1=O
Second: Cn1c(=O)cc(SCC(=O)NCCCN2CCN(c3ccc(F)cc3)CC2)c2ccccc21
The side scatter shift of the first is lower: 5.15% for the first, 8.35% for the second.

First: Cc1noc(C)c1S(=O)(=O)N1CCC(C(=O)NCCN2CCC(C)CC2)CC1
Second: CCN1CCN(CCNC(=O)C2CCN(Cc3nc(-c4ccc(Cl)cc4)oc3C)CC2)CC1
The side scatter shift of the first is lower: 4.95% for the first, 28.8% for the second.

First: Cc1oc(-c2ccc(Cl)cc2)nc1CN1CCCC(C(=O)NCc2ccccn2)C1 (stereo not drawn)
Second: CCN(CCNC(=O)C1CCCN(Cc2nc(-c3ccc(OC)cc3)oc2C)C1)c1ccccc1 (stereo not drawn)
The side scatter shift of the first is lower: 6.45% for the first, 35.5% for the second.

Going from `COC(=O)c1[nH]c2c(c1C)C(=O)CCC2` to `COc1ccc(N2CCN(CCCNC(=O)CC3Oc4ccc(C)cc4NC3=O)CC2)cc1` (stereo not drawn), the side scatter shift rises from 3.6% to 9.05%.

First: Cn1c(=O)cc(OCC(=O)NCCCN2CCN(c3cccc(Cl)c3)CC2)c2ccccc21
Second: CCn1c(=O)cc(OCC(=O)NCCCN2CCN(c3cccc(Cl)c3)CC2)c2ccccc21
The side scatter shift of the first is lower: 8.2% for the first, 18.3% for the second.

Compared with `Cc1ccccc1Cn1cnc2c(cnn2C(C)(C)C)c1=O`, `Cc1cc2c(=O)n(CC(=O)N3CCN(c4ccccc4)CC3)cnc2s1` is higher in side scatter shift: 5.05% for the first, 5.8% for the second.

Compared with `COc1ccc(C)cc1NC(=O)CCC(=O)Nc1ccc2nc(N3CCN(C)CC3)cc(C)c2c1`, `COC(=O)c1ccc2c(=O)n(Cc3ccco3)c(SCC(=O)Nc3ccc(C)c(Cl)c3)nc2c1` is lower in side scatter shift: 13.4% for the first, 10.6% for the second.

Compared with `COc1ccccc1N1CCN(Cc2cc(Br)c(O)c3ncccc23)CC1`, `COc1ccc(-n2cc(-c3ccccc3)c3c(N4CCN(CCO)CC4)ncnc32)cc1` is lower in side scatter shift: 17.4% for the first, 9.55% for the second.

Compared with `Cn1c(=O)n(C)c2cc(CN3C(=O)OC(C)(C)C3(C)O)ccc21` (stereo not drawn), `Cn1c(C(=O)NCCN2CCN(c3ccccc3F)CC2)cc2c(=O)n(C)c3ccccc3c21` is higher in side scatter shift: 2.45% for the first, 7.7% for the second.

First: CN1CCN(c2cc3c(c4c2[nH]c2ccccc24)C(=O)CC(C)(C)C3)CC1
Second: Cn1c(C(=O)NCCCN2CCN(c3ccccc3F)CC2)cc2c(=O)n(C)c3ccccc3c21
The side scatter shift of the first is higher: 56.2% for the first, 7.65% for the second.

Going from `O=C(Nc1cccc(Cl)c1)N1CCN(Cc2ccccc2)CC1` to `c1ccc(N2CCN(c3nnc(Cc4cccnc4)c4ccccc34)CC2)nc1`, the side scatter shift falls from 10.2% to 8%.

Compared with `CCN1C=C(Cc2cccs2)C2=C(C1)C(c1cccs1)C(C#N)=C(N)O2` (stereo not drawn), `CCOC(=O)c1c(NCc2ccc3c(c2)OCO3)c2ccccc2[nH]c1=O` is lower in side scatter shift: 5.2% for the first, 4.75% for the second.

Compared with `Cc1cc(N2CCC(N(C)C3CCCC3)CC2)nc2cc(O)ccc12`, `Cc1cc(=O)oc(C)c1C(=O)NCCCN1CCN(c2ccc(F)cc2)CC1` is lower in side scatter shift: 22.5% for the first, 5.05% for the second.

Compared with `CCn1c(=O)cc(OCC(=O)O)c2ccccc21`, `CCC(=O)N(Cc1ccco1)c1nc(-c2cc(OC)ccc2OC)cs1` is higher in side scatter shift: 6.7% for the first, 9.2% for the second.

Going from `Nc1ccccc1NC(=O)c1ccccc1N` to `O=C(NCCCN1CCN(c2ccccc2F)CC1)C1CCN(S(=O)(=O)c2cccs2)CC1`, the side scatter shift rises from 2.1% to 3.7%.

Going from `COc1ccc(-n2c(C)nc3c(cnn3-c3ccc(Cl)cc3)c2=O)cc1` to `COc1ccc(Cc2noc(-c3ccc(C)cc3)n2)cc1`, the side scatter shift rises from 5.6% to 10.1%.

First: COc1ccc(N2CCN(CCCNC(=O)C3CCCN(S(=O)(=O)c4cnc[nH]4)C3)CC2)cc1 (stereo not drawn)
Second: COc1ccc(-c2noc(CCC(=O)NCCCN3CCC(C)CC3)n2)cc1
The side scatter shift of the first is lower: 4.05% for the first, 4.9% for the second.

Compared with `COc1ccc2nc(NC(=O)C(NS(=O)(=O)c3cccs3)C(C)C)sc2c1` (stereo not drawn), `CCCCOC(=O)Nc1cc(C(=O)OC)ccc1C(=O)OC` is lower in side scatter shift: 3.1% for the first, 1.25% for the second.

Going from `CCN(CC)CCCNC(=O)c1cc(-c2ccc(Cl)c(Cl)c2)on1` to `O=C(CN1CCN(Cc2ccc3c(c2)OCO3)CC1)N1CCc2[nH]c3ccc(F)cc3c2C1`, the side scatter shift falls from 36.7% to 7.3%.

— PubChem BioAssay AID1069 (NMMLSC, 2008)
